Shown are actives, neighbours in structure and some others; about 2.3% of the full set was active somewhere.
LGR2 inh: inhibitors of bursicon-induced LGR2 CRE-luciferase signal, primary screen, cell-based, HEK293, CRE-luciferase reporter, bursicon stimulation | Drosophila bursicon receptor LGR2 (rickets) | inhibition, % at 9.99 µM | 0.35% of 380,000 active | bursicon-stimulated, 4 h;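 active means drop in luminescence signal, shown as inhibition above about 50% in the replicate tests, limit read from the data, passing the limit was not always enough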;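 further: agonist challenge used bursicon conditioned medium at about half maximal strength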
HIF-2a block: HIF-2a reporter inhibitors, primary screen, luminescence, 786-0 RCC cells | 0.72% of 360,000 active | 786-0 RCC cells HIF-2a reporter, luciferase luminescence, overnight | inhibition, % at 18.8 µM;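 active means inhibition of the luminescence signal of 40% or more relative to plate controls, in a single-dose primary screen at 18.75 µM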
CF NFkB inh: inhibitors of PAF-induced NF-kB signaling, primary screen, cell-based, GFP fluorescence, uHTS. 0.86% of 360,000 active. KKLEB NF-kB-GFP reporter, GFP fluorescence overnight. AID 588850, 2011. inhibition, % at 5 µM;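 active means at least 50% inhibition at 5 µM, scaled per plate between neutral and stimulator controls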;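 further: PAF is a Pseudomonas aeruginosa culture filtrate used as stimulus; plate controls were PAF-stimulated DMSO wells for no effect and unstimulated DMSO wells for full effect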
hiPSC survival: enhancers of single-cell hiPSC survival, primary screen, ATPlite luminescence; AID 602274, 2012; survival enhancement, % at 20 µM; 100% = ROCK inhibitor wells, 0% = DMSO; 0.044% of 360,000 active; in the data active means survival enhancement above about 18%;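 further: cells exposed to compounds for 16 hours before the ATP read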
KKLEB tox: cytotoxicity in KKLEB CF airway cells, primary screen, cytotoxicity control for CF NF-kB inhibitor project, cell-based, uHTS, fluorescence assay plates; KKLEB CF airway cells viability, ATPlite luminescence, overnight; stronger effect = lower value; cells stimulated with P. aeruginosa culture filtrate; activity change (cytotoxicity), % at 5 µM; 0.36% of 360,000 active; AID 602141, 2011;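 active means corrected activity change at or below -50% at 5 µM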
TWEAK Fn14 block: inhibitors of TWEAK-Fn14 signaling, primary screen, luciferase reporter cells, uHTS. TWEAK-stimulated Fn14 reporter cells, luciferase luminescence, 8 h. inhibition, % at 10 µM. 2% of 360,000 active; in the data active means inhibition above about 50%
CF NFkB inh conf: inhibitors of PAF-induced NF-kB signaling, retest, confirmation, cell-based, GFP fluorescence, single concentration | shares compounds with CF NFkB inh | KKLEB CF airway cells, overnight | inhibition, % at 5 µM | 64% of 1,300 active; in the data active means inhibition above about 40%;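 further: stimulus PAF is a Pseudomonas aeruginosa filtrate and not platelet activating factor; plate controls were DMSO wells with stimulus for no effect and unstimulated DMSO wells for full effect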
* = called active by the depositor.

CC1(C)COC(/C=C/c2cccc([N+](=O)[O-])c2)=N1 was read as LGR2 inh -5, HIF-2a block -35, CF NFkB inh 52*, hiPSC survival -1, KKLEB tox -14, TWEAK Fn14 block 36 and CF NFkB inh conf 39.
For CCNC(=S)NNC(=O)c1cc(-c2cccc(OC)c2)nc2ccccc12 the results were LGR2 inh -4, HIF-2a block -119, CF NFkB inh -10, hiPSC survival -1, KKLEB tox -4 and TWEAK Fn14 block -40.
`O=C1C(=Cc2ccccc2[N+](=O)[O-])Cc2ccccc21` gave LGR2 inh 4, HIF-2a block 31, CF NFkB inh 89*, hiPSC survival -6, KKLEB tox -48, TWEAK Fn14 block 95* and CF NFkB inh conf 85*.
COC(=O)c1cc(NC(=O)Nc2cccc(Cl)c2)ccc1Cl was read as LGR2 inh 7, HIF-2a block -294, CF NFkB inh 50*, hiPSC survival 0, KKLEB tox -30, TWEAK Fn14 block 78* and CF NFkB inh conf 35.
For Cc1cccc(Cn2cc(/C=C/[N+](=O)[O-])c3ccccc32)c1 the results were HIF-2a block 36, CF NFkB inh 3, hiPSC survival 0, KKLEB tox -5 and TWEAK Fn14 block 18.
Cc1ccc(NC(=O)N2CCCc3ccccc32)cc1C was read as LGR2 inh -20, HIF-2a block -172, CF NFkB inh -6, hiPSC survival 1, KKLEB tox 0 and TWEAK Fn14 block 26.
For CN1CCN(C(=O)C[C@@H]2CC[C@H]3[C@@H](COc4ccc(NC(=O)C5CCCC5)cc4C(=O)N3C)O2)CC1 the results were LGR2 inh 8.
For CCOC(=O)C(c1ccccc1)C(Nc1ccc(F)cc1)c1ccccn1 (stereo not drawn) the results were LGR2 inh -13, HIF-2a block 17, CF NFkB inh 3, hiPSC survival 0, KKLEB tox -7 and TWEAK Fn14 block 22.
For C[C@@H]1CN([C@H](C)CO)C(=O)c2cccc(NC(=O)C3CCOCC3)c2O[C@H]1CN(C)C(=O)Nc1cccc2ccccc12 the results were LGR2 inh -8.
`COc1ccc(-c2cc(C(F)(F)F)nc(N3CCN(c4ccc(F)cc4)CC3)n2)cc1OC` gave HIF-2a block 3, CF NFkB inh 54*, hiPSC survival 1, KKLEB tox -34, TWEAK Fn14 block -10 and CF NFkB inh conf 41*.
`CS(=O)(=O)Nc1ccc(-c2cnc3cccnn23)cc1` gave LGR2 inh 19, HIF-2a block -29, CF NFkB inh 60*, hiPSC survival 0, KKLEB tox -1, TWEAK Fn14 block 65* and CF NFkB inh conf 71*.
Screening O=C(Nc1nncs1)c1cccc(S(=O)(=O)N2CCc3ccccc32)c1 returned LGR2 inh 12, HIF-2a block 20, CF NFkB inh -2, hiPSC survival 1, KKLEB tox 3 and TWEAK Fn14 block 6.
Cc1ccccc1NC(=O)c1nc(S(C)(=O)=O)ncc1Cl was read as LGR2 inh 5, HIF-2a block -39, CF NFkB inh 79*, hiPSC survival 0, KKLEB tox -1, TWEAK Fn14 block 14 and CF NFkB inh conf 55*.
`CCN(CC)CCN(C(=O)CCS(=O)(=O)c1ccccc1)c1nc2c(C)cc(C)cc2s1` gave LGR2 inh -4, HIF-2a block 23, CF NFkB inh 73*, hiPSC survival 0, KKLEB tox -29, TWEAK Fn14 block 7 and CF NFkB inh conf 70*.
Cc1cn([C@H]2C[C@H](O)[C@@H](CNC(=O)[C@H](N)Cc3cn(COCc4ccccc4)cn3)O2)c(=O)[nH]c1=O was read as LGR2 inh 14, HIF-2a block -1, CF NFkB inh -14, hiPSC survival 0, KKLEB tox 7 and TWEAK Fn14 block 51*.
`CCN1C(=O)/C(=C/C=C2/SCCN2C)SC1=S` gave HIF-2a block -100, CF NFkB inh -13, hiPSC survival 0, KKLEB tox 8 and TWEAK Fn14 block 68*.
Screening Cc1ccc(NC(=O)c2nc[nH]c2C(=O)NCCCNC(=O)c2[nH]cnc2C(=O)Nc2ccc(C)cc2)cc1 returned LGR2 inh 3, HIF-2a block 2, CF NFkB inh 52*, hiPSC survival 0, KKLEB tox -13, TWEAK Fn14 block 7 and CF NFkB inh conf 79*.
Screening Cc1ccc(-c2csc(N3C(=N)SCC3=O)n2)cc1 returned LGR2 inh -66.
`CCc1ccc2oc(-c3cc(N)ccc3O)nc2c1` gave HIF-2a block 22, CF NFkB inh -22, hiPSC survival -6, KKLEB tox -18 and TWEAK Fn14 block 40.
Cc1oc(-c2cccc(Cl)c2)nc1CN1CCC(C(=O)NCCCN2CCCC2=O)CC1 was read as LGR2 inh 2, HIF-2a block 1, CF NFkB inh -28, hiPSC survival -3, KKLEB tox -1 and TWEAK Fn14 block -3.
`Cc1cc(N/C=C/C(=O)c2cccs2)ccc1F` gave LGR2 inh -44, HIF-2a block -246, CF NFkB inh -11, hiPSC survival -1, KKLEB tox -2 and TWEAK Fn14 block -1.
Cn1cnnc1Sc1ccc(/C=C/C(=O)c2ccc(O)cc2)cc1[N+](=O)[O-] was read as LGR2 inh 66*, HIF-2a block 36, CF NFkB inh 59*, hiPSC survival -1, KKLEB tox -2, TWEAK Fn14 block 90* and CF NFkB inh conf -91.
Screening COc1cccc(C#Cc2ccc([C@H]3[C@H](CO)N4C(=O)CN(C(=O)Cc5cccnc5)C[C@@H]34)cc2)c1 returned LGR2 inh 5.
Screening Cc1nn(C)c(C)c1NS(=O)(=O)c1ccccc1 returned HIF-2a block 12, CF NFkB inh -8, hiPSC survival -2, KKLEB tox 1 and TWEAK Fn14 block 29.
For COC(=O)c1ccc(-c2ccc(OC)c([C@H]3[C@H]4C=CC[C@@H](C)[C@@H]4C(=O)N3Cc3ccccc3)c2)cc1 the results were LGR2 inh 26, HIF-2a block 24, CF NFkB inh 66*, hiPSC survival -2, KKLEB tox -12, TWEAK Fn14 block -17 and CF NFkB inh conf 53*.
For C=CCOc1cccc(C(=O)N2CCCC(CCC(=O)NCc3ccccc3F)C2)c1 (stereo not drawn) the results were LGR2 inh 3, HIF-2a block -37, CF NFkB inh -8, hiPSC survival 2, KKLEB tox 9 and TWEAK Fn14 block -30.
Cc1cc(C)c(C(N)=O)c(Nc2cccc3ccccc23)n1 was read as HIF-2a block 8, CF NFkB inh 50*, hiPSC survival -2, KKLEB tox -8, TWEAK Fn14 block 16 and CF NFkB inh conf 24.
